22 molecules from PubChem BioAssay (NCATS) can be followed below.

Assay [1] has as its target Cellular tumor antigen p53 (Homo sapiens) (UniProt P04637). Kind of assay: Primary qHTS for small molecule compounds that upregulate eGFP-tagged delta133p53alpha (in N-terminal) cells. (AID 2060322).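 For activation: series mostly up to about 56 µM; 0% = DMSO vehicle and 100% = reference activator.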 Note: nearly all actives have a fitted effect of over 75% in size. Note: potency is the fitted concentration of half-maximal effect. The settings on record: NCI-H358 eGFP-delta133p53alpha fluorescence, 24 h; activation: active compounds read high. Put shortly:
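NCI-H358 cells pre-induced 24 h with 10 ng/ml doxycycline to express N-terminal eGFP-delta133p53alpha, then dosed 24 h at 37C without doxycycline; fixed, Hoechst-stained, GFP intensity by laser scanning cytometry, normalized to DMSO (0%) and 57.5 uM 5-azacytidine (100%).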
On the technique in general: In qHTS, concentration-response curves come from the screen itself.

Assay [2] concerns the target Aldehyde dehydrogenase, mitochondrial (Homo sapiens) (UniProt P05091). Briefly: qHTS for Inhibitors of the Aldehyde Dehydrogenase Family (ALDH2) Primary screen (AID 2061308).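 Note: plate controls were vehicle for no effect and reference inhibitor for full effect; nearly all actives have a fitted effect of over 55% in size.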
Assay [3] addresses Retinaldehyde dehydrogenase 3 (Homo sapiens) (UniProt P47895). Kind of assay: qHTS for Inhibitors of the Aldehyde Dehydrogenase Family (ALDH1A3) Primary screen (AID 2061315).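 Note: plate controls were DMSO vehicle for no effect and reference inhibitor for full effect.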

Records with an inconclusive call do not appear. Unmarked numbers belong to inactive results. Activity calls are given as the source filed them. Calls come from the whole dose curve; as a rule, active = well fitted curve in the direction sought with a large enough effect; inconclusive = small, poorly fitted or top-dose-only effect, or another doubt; inactive = no such curve, though single readings can be large; an effect the other way counts as inactive or inconclusive.

Sequence of Cellular tumor antigen p53 (Homo sapiens) (P04637 whole entry, looked up): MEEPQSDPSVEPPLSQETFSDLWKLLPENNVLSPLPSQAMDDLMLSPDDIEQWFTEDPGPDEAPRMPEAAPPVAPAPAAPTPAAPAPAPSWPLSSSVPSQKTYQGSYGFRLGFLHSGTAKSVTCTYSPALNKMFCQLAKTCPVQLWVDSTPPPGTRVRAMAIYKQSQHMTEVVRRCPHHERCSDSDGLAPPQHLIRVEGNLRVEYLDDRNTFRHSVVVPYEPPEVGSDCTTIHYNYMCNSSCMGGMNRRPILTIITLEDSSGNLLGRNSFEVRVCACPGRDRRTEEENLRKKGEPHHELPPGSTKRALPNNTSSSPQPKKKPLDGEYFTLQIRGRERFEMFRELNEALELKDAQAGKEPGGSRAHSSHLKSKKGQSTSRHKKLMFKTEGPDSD

Regarding `NCCOCCOCCNC(=O)Cc1ccc(Nc2nc(NCc3ccc(F)cc3)nc(NCC3CCCCC3)n2)cc1`, the activation in assay [1] was 2.33%. Further, the Potency entry in assay [2] and in assay [3] was “inactive” each time.

On to `COCC(=O)N1CCc2cc(-c3csc(NC(=O)c4cc(OC)cc(OC)c4)n3)ccc21`, for which, in assay [1], the activation is 13.7%. For the same molecule, the Potency entry in assay [2] and in assay [3] was “inactive” throughout.

With `C[C@@H]1C[C@@H](O)[C@@]23CO[C@]2(CO)C[C@@H](O)CC3[C@@]12CC(c1ccoc1)OC2=O` (stereo partly specified), in assay [1], the activation is -7.14%. Besides, the Potency result in assay [2] and in assay [3] was “inactive” throughout.

On to `C/C=C(/C)C(=O)OC1CC(C)(C)CC2C3=CCC4C5(C)CCC(O[C@@H]6O[C@H](C(=O)O)[C@@H](O)[C@H](O)[C@H]6O[C@@H]6O[C@H](CO)[C@H](O)[C@H](O[C@@H]7OC[C@H](O)[C@H](O)[C@H]7O[C@@H]7O[C@H](CO)[C@@H](O)[C@H](O)[C@H]7O)[C@H]6O)C(C)(C)C5CCC4(C)C3(C)C(O)C(O)C12CO` (stereo partly specified), for which the activation in assay [1] is 0.893%. Also, the activity change, negative = inhibition in assay [2] is -0.94% [at 11.2 µM]; in assay [3], -6.72% [at 11.2 µM].

Consider `CC1CCCC(O)CC(=O)c2c(O)cc(O)cc2CC(=O)O1` (stereo unspecified), for which, in assay [1], the activation was 4.58%. In addition, the Potency result in assay [2] and in assay [3] was “inactive” each time.

For the molecule `COc1cccc(NCCC2(c3ccccc3)CC(C)(C)OC(C)(C)C2)c1`, the Potency in assay [1] is 21.7 µM (active). Further, the Potency entry in assay [2] and in assay [3] was “inactive” in each case.

Consider `C/C=C(/C)C(=O)OC1C=C2C3C(C)C(C)C(OC(=O)C(C)C(C)O)CC3(C)CCC2(C)C2(C)CC(OC(C)=O)C3C(C)(C)C(O)C(=O)CC3(C)C12` (stereo unspecified), for which the activation in assay [1] was -17%. For the same molecule, the Potency entry in assay [2] and in assay [3] was “inactive” each time.

With `CCC(C)C(=O)O[C@H]1[C@@H](O[C@H]2O[C@H](CO)[C@@H](O)[C@H](O)[C@H]2O)O[C@H](CO)[C@@H](O)[C@@H]1O` (stereo partly specified), in assay [1], the activation was 13.7%. For the same molecule, the Potency result in assay [2] and in assay [3] was “inactive” each time.

As for `O=C1CCC=CC1(O)C(=O)OCc1ccccc1O[C@@H]1O[C@H](CO)[C@@H](O)[C@H](O)[C@H]1O` (stereo partly specified), in assay [1], the activation was 15.3%. Moreover, the Potency entry in assay [2] and in assay [3] was “inactive” throughout.

`CC1=C2C[C@H]3O[C@@]3(C)CCC3O[C@@]3(C)C[C@@]2(O)OC1=O` (stereo partly specified): in assay [1], the activation was -2.29%. For the same molecule, the Potency entry in assay [2] and in assay [3] was “inactive” throughout.

Take `C=CC(C)(O)C1CC2C3(C)CCCC(C)(C)C3C(O)C(O)C2(C)O1` (stereo unspecified): in assay [1], the activation was -9.82%. The Potency entry in assay [2] and in assay [3] was “inactive” throughout.

For the molecule `COC1/C=C/C(C)(O)C(SCC(N)C(=O)O)CC(=O)OC(C)C(C)CC/C=C/1C` (stereo unspecified), the activation in assay [1] was 0.763%. Also, the Potency result in assay [2] and in assay [3] was “inactive” in each case.

With `C=C(CO)C(=O)O[C@H]1C[C@@]23O[C@@H]2CC/C(=C/[C@H]2OC(=O)C(=C)[C@H]12)CO[C@H]3O`, the activation in assay [1] was 26.8%. In addition, the Potency result in assay [2] and in assay [3] was “inactive” each time.

`CC(C(=O)O)C1CCC2(C)C3C(=O)C=C4C(CCC(=O)C4(C)C)C3(C)CCC12C` (stereo unspecified): in assay [1], the activation was -15.2%. The Potency result in assay [2] and in assay [3] was “inactive” throughout.

As for `COc1c2c(c(C)c3c1C(=O)OC3)OC1(C)CC(O)C34OC(O)(CCC3(C)C1C2)OC4(C)C` (stereo unspecified), in assay [1], the activation was -6.87%. Also, the Potency entry in assay [2] and in assay [3] was “inactive” throughout.

Regarding `COc1cc(/C=C/C(=O)OC2CC3CCC2(C)C3(C)C)ccc1O` (stereo unspecified), the activation in assay [1] was -14.5%. The Potency entry in assay [2] and in assay [3] was “inactive” each time.

For the molecule `CC(=O)OC1C(O)C(C)(O)C(/C=C/C(=O)O)C2(C)CCCC(C)(C)C12` (stereo unspecified), the activation in assay [1] is -17.6%. Also, the Potency result in assay [2] and in assay [3] was “inactive” each time.

Consider `Cc1nc(C#Cc2ccnc(Cl)c2)c(C)n1-c1ccc(OC(F)(F)F)cc1`, for which the activation in assay [1] was -7.16%. Moreover, the Potency entry in assay [2] and in assay [3] was “inactive” in each case.

Regarding `COc1ccc(CNC(=O)c2cc(-c3cncc(C)c3)ncc2-c2nccs2)nc1OC`, in assay [1], the activation is 0.477%. For the same molecule, the Potency entry in assay [2] and in assay [3] was “inactive” each time.

As for `CCc1cccc(CC)c1-n1c(C=C(C)C)c(C(=O)N2CCNCC2)cc(-c2nc(-c3ccc(C(F)(F)F)cc3)cs2)c1=O`, in assay [1], the activation is 26.3%. Besides, the Potency entry in assay [2] and in assay [3] was “inactive” each time.

For the molecule `COC1OC(O)C2(CCC3(O2)C(C)CC2OC(=O)C4(C)CCCC3(C)C24)C1O` (stereo unspecified), in assay [1], the activation is 9.92%. For the same molecule, the Potency entry in assay [2] and in assay [3] was “inactive” each time.

Consider `OC[C@H]1O[C@@H](Oc2ccc3c(c2)OC[C@H]2c4cc5c(cc4O[C@@H]32)OCO5)[C@H](O)[C@@H](O)[C@@H]1O`, for which the activation in assay [1] is -13.7%. For the same molecule, the Potency result in assay [2] and in assay [3] was “inactive” each time.
